The list is not random: actives were taken first. Their share in the collection is about 21%.
ELG1 DNA repair: inhibitors of ELG1-dependent DNA repair in HEK293T cells; HEK293T ELG1-luciferase reporter, luminescence, 16 h; DNA damage induced by 5-fluorouridine; AID 504467; Potency, µM (titrated, usually from 46.1 µM), for the others: top-dose activity change, negative = inhibition, actives largely listed as inhibitors; actives 2.3% (n = 330,000); note: potency is the fitted concentration of half-maximal effect; nearly all actives have a fitted effect of over 55% in size
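In this reporter screen, reduction of luminescence relative to DMSO vehicle indicated activity. Compounds and 5-fluorouridine were added together to 2,000 cells per well, incubated for 16 hr at 37 °C, then developed with ONE-Glo.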
VP16 counter: Gal4-VP16 reporter inhibition counter-screen; actives 3.5% (n = 310,000); Potency, µM (highest dose often 53.6 µM), inactives show at the highest dose activity, negative = inhibition, most hits filed as inhibitors; AID 2546; Drosophila S2 Gal4-VP16 UAS-luciferase, luminescence, 20 h;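 note: Gal4-VP16 expression switched on by copper sulfate through the metallothionein promoter; potency is the fitted concentration of half-maximal effect; nearly all actives have a fitted effect of over 50% in size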
TDP1 cell CPT: DT40-hTDP1 cell growth loss with CPT; chicken DT40 Tdp1-/-;hTDP1 cells + 20 nM CPT, ATP luminescence, 48 h; Potency, µM (series often up to 46.2 µM), for inactives: top-dose activity change, negative = growth inhibition, hits mostly inhibitors; actives 12% (n = 420,000); note: potency is the fitted concentration of half-maximal effect; nearly all actives have a fitted effect of over 55% in size
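Chicken DT40 Tdp1-/- cells stably complemented with human TDP1 were seeded at 400 cells/well in medium containing 20 nM camptothecin, exposed to pin-transferred compounds, and grown at 37 °C for at least 48 hr. Viability was read as ATP luminescence.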
RORgamma inh: blocks mouse ROR gamma transcriptional activity | Potency, µM (highest dose often 53.6 µM), for inactives: at the highest dose activity change, negative = inhibition, hits mostly inhibitors | actives 5.4% (n = 310,000) | Drosophila S2 Gal4-RORgamma UAS-luciferase reporter, 20 h; note: potency is the fitted concentration of half-maximal effect; nearly all actives have a fitted effect of over 60% in size
Target sequence (P51450 whole entry, looked up, the tested form may be a part): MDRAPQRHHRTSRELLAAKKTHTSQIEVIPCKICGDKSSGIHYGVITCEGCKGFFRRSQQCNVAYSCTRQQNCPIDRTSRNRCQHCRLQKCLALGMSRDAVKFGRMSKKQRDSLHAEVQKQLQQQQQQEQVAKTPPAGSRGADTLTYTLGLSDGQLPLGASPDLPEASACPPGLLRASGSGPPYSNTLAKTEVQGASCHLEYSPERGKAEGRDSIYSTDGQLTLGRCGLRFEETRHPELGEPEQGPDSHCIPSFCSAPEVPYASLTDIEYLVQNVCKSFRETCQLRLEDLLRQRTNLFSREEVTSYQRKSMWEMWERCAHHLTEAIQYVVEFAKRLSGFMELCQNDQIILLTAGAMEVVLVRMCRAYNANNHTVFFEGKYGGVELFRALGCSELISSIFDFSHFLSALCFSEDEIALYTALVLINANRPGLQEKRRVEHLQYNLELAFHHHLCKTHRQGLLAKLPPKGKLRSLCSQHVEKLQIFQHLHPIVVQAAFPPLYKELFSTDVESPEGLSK
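Compounds are pin-transferred onto Drosophila Schneider cells expressing a copper-inducible Gal4–ROR gamma transactivation domain fusion. After 1 hr, copper sulfate is added to 700 uM final; luciferase is read 20 hr later.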
IL-1B inflam inh: blocks inflammasome-driven IL-1 beta release | THP-1 LPS/ATP IL-1B secretion, AlphaLISA, 16 h; hits give low values | activity change, % at 57.5 µM | actives 4.7% (n = 360,000); in the data active = activity change below about -50%; inconclusive = mostly about -30% to -49%
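THP-1 cells pretreated 1 hr with compounds (up to 57.5 uM final), then stimulated with LPS (250 ng/mL final) plus ATP (1.25 mM final); secreted IL-1B measured by AlphaLISA after 16 hr, decreased signal indicating inhibition.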
TDP1 cell noCPT: qHTS for Inhibitors of human tyrosyl-DNA phosphodiesterase 1 (TDP1): qHTS in cells in absence of CPT | DT40 Tdp1-/- hTDP1 cells, no CPT, ATP luminescence, 48 h | Potency, µM (titrated, usually from 46.2 µM), without a hit: at the top dose activity change, negative = growth inhibition, usual class: inhibitors | actives 15% (n = 420,000); note: potency is the fitted concentration of half-maximal effect; nearly all actives have a fitted effect of over 55% in size
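Luminescent ATP content (CellTiter-Glo) served as the growth readout. Knockout chicken DT40 cells expressing human TDP1 were exposed to compounds without camptothecin for a minimum 48 hr at 37 °C.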
An asterisk follows results filed as active; [ ] = remark or other dose. Unless noted, calls come from the whole dose curve; as a rule, active = well fitted curve in the direction sought with a large enough effect; inconclusive = small, poorly fitted or top-dose-only effect, or another doubt; inactive = no such curve, though single readings can be large; an effect the other way counts as inactive or inconclusive. % is set by controls: 0 for no effect and ±100 for the full control effect.

What do the screens show for `O=C(Oc1ccccc1F)c1nc(SCc2ccc(F)cc2)ncc1Cl`?
TDP1 cell CPT: -10.6%; TDP1 cell noCPT: -11.4%

Results for CCOC(=O)c1cc(-c2ccccc2)n(CC(=O)Nc2ccccc2OCC)c1C ?
TDP1 cell CPT: -81.1%; TDP1 cell noCPT: 9.2µM*

How did C[C@H](O)[C@@H]1CN2CCc3c([nH]c4ccc(-c5ccc6c(c5)OCO6)cc34)[C@@H]2C[C@@H]1N(C)C(=O)Nc1ccc(F)cc1 do in these assays?
TDP1 cell CPT: 2.91µM*; IL-1B inflam inh: -10.5; TDP1 cell noCPT: 5.17µM*

How did O=C(C[C@@H]1C/C=C/CC[C@@H](Cc2ccc(F)cc2)C(=O)O[C@@H](c2ccccc2)CNC1=O)NCCO do in these assays?
ELG1 DNA repair: 7.3µM*; TDP1 cell CPT: inconclusive; IL-1B inflam inh: -5.8; TDP1 cell noCPT: 18.4µM*

How did CC(=O)Nc1ccc(CN2CCN(CCc3ccccc3)C(CCO)C2)cc1 (stereo not given) do in these assays?
ELG1 DNA repair: 8.6%; VP16 counter: 1.0%; TDP1 cell CPT: 12.6%; RORgamma inh: -11.6%; IL-1B inflam inh: -79.1*; TDP1 cell noCPT: -9.0%

How did COc1ccccc1OCC(=O)N(Cc1nc(-c2ccc(Cl)cc2)no1)C(C)C do in these assays?
ELG1 DNA repair: inconclusive; VP16 counter: 9.9%; TDP1 cell CPT: inconclusive; RORgamma inh: -10.7%; IL-1B inflam inh: -25.9; TDP1 cell noCPT: 16.4µM*

How did COc1ccc(/C=C/C(=O)Oc2ccc(/C=N/NC(=O)c3ccncc3)cc2)cc1 do in these assays?
ELG1 DNA repair: 19.6%; VP16 counter: -21.5%; TDP1 cell CPT: -7.0%; RORgamma inh: -12.4%; IL-1B inflam inh: -22.0; TDP1 cell noCPT: -2.3%

How did O=C(CCC1CCCN(C(=O)c2ccncc2)C1)NCc1ccc(F)c(F)c1 (stereo not given) do in these assays?
ELG1 DNA repair: -1.5%; VP16 counter: 2.9%; TDP1 cell CPT: -17.3%; RORgamma inh: 8.9%; IL-1B inflam inh: 8.8; TDP1 cell noCPT: inconclusive

What do the screens show for `O=[N+]([O-])c1cc(-c2cnc3ccccc3n2)ccc1Cl`?
ELG1 DNA repair: -2.4%; VP16 counter: 19.1%; TDP1 cell CPT: 7.6%; RORgamma inh: 1.4%; IL-1B inflam inh: -10.2; TDP1 cell noCPT: -9.1%

What do the screens show for `Cc1cccc(NC(=S)NNC(=O)c2ccc(O)cc2O)c1C`?
ELG1 DNA repair: 10.3µM*; VP16 counter: 20µM*; TDP1 cell CPT: 23.7%; RORgamma inh: 7.94µM*; IL-1B inflam inh: 8.5; TDP1 cell noCPT: 1.6%

What do the screens show for `Cc1cc(C)cc(-n2ccnc2SCC(=O)Nc2cccc3ccccc23)c1`?
TDP1 cell CPT: 20.6µM*; TDP1 cell noCPT: 18.4µM*

How did CCCCC(=O)N(C)c1c(C)nc2ccc(C(=O)Nc3cccc(OC)c3)cn12 do in these assays?
TDP1 cell CPT: -29.5%; IL-1B inflam inh: -1.9; TDP1 cell noCPT: 0.7%

What do the screens show for `CCCCN(C(=O)CSCC(=O)Nc1ccc(OC)cc1)c1c(N)n(CC(C)C)c(=O)[nH]c1=O`?
TDP1 cell CPT: -0.1%; IL-1B inflam inh: 17.9; TDP1 cell noCPT: 3.5%

What do the screens show for `CCCNC(=O)Nc1cc(C(=O)NCc2cccc(OCC)c2)ccc1N1CCCC1`?
TDP1 cell CPT: -0.9%; TDP1 cell noCPT: -4.3%

How did CNC(=S)N=Nc1c(O)[nH]c2ccccc12 do in these assays?
ELG1 DNA repair: inconclusive; VP16 counter: inconclusive; TDP1 cell CPT: -6.8%; RORgamma inh: 3.16µM*; IL-1B inflam inh: 9.8; TDP1 cell noCPT: -6.4%

How did O=C(Nc1nccs1)C1Cc2ccccc2CN1S(=O)(=O)c1ccc(F)cc1 (stereo not given) do in these assays?
ELG1 DNA repair: inconclusive; VP16 counter: -10.8%; TDP1 cell CPT: inconclusive; RORgamma inh: inconclusive; IL-1B inflam inh: 6.0; TDP1 cell noCPT: 14.6µM*

What do the screens show for `CC(C)(C)c1cc(C(C)(C)C)cc(S(=O)(=O)CCc2ccccn2)c1`?
ELG1 DNA repair: 3.6%; VP16 counter: -19.4%; TDP1 cell CPT: inconclusive; RORgamma inh: 11.2µM*; IL-1B inflam inh: -0.9; TDP1 cell noCPT: inconclusive

Results for CC(=O)c1cccc(-c2ccnc3c2CC(C(=O)Nc2ccc(F)c(Cl)c2)O3)c1 (stereo not given) ?
TDP1 cell CPT: 18.4µM*; IL-1B inflam inh: -25.0; TDP1 cell noCPT: 20.6µM*

How did c1ccc(CN2CCN(c3ncnc4c3cnn4-c3ccccc3)CC2)cc1 do in these assays?
TDP1 cell CPT: 16.4µM*; TDP1 cell noCPT: 18.4µM*

What do the screens show for `N#Cc1ccc(CS(=O)(=O)c2nc3ccccc3s2)cc1`?
VP16 counter: -12.0%; RORgamma inh: -29.7%

What do the screens show for `CN(C)c1ccc(N/C=C/C(=O)c2ccco2)cc1`?
ELG1 DNA repair: inconclusive; VP16 counter: 11.2µM*; TDP1 cell CPT: 20.6µM*; RORgamma inh: -36.4%; IL-1B inflam inh: inconclusive; TDP1 cell noCPT: inconclusive

What do the screens show for `CCOc1ccccc1NC(=O)Cn1c(=O)n(Cc2ccco2)c(=O)c2ccc(C(=O)NC3CCCC3)cc21`?
TDP1 cell CPT: inconclusive; TDP1 cell noCPT: 23.1µM*

How did COc1ccc(-n2c(/C=C3\C(=O)N(C)c4ccccc43)nc3ccccc3c2=O)cc1 do in these assays?
ELG1 DNA repair: -12.7%; VP16 counter: -3.0%; TDP1 cell CPT: -1.1%; RORgamma inh: 39.6%; TDP1 cell noCPT: inconclusive

What do the screens show for `CN1CCN(c2nc3c(c(=O)n(C)c(=O)n3C)n2Cc2cccc(Br)c2)CC1`?
ELG1 DNA repair: -11.9%; VP16 counter: -9.3%; TDP1 cell CPT: -23.0%; RORgamma inh: -21.9%; IL-1B inflam inh: inconclusive; TDP1 cell noCPT: -6.6%

How did COc1ccc(CC(=O)N2N=C(c3ccncc3)CC2(O)C(F)(F)F)cc1 (stereo not given) do in these assays?
ELG1 DNA repair: inconclusive; VP16 counter: -2.7%; TDP1 cell CPT: 5.17µM*; RORgamma inh: 11.2µM*; IL-1B inflam inh: 34.4; TDP1 cell noCPT: 4.61µM*

Screening results deposited in PubChem BioAssay by National Center for Advancing Translational Sciences (NCATS).
